High-throughput results from PubChem BioAssay.
TROY NFkB inh: blocks TROY-dependent signaling in reporter cells; inhibition, % at 10 µM; 360,000 tested, 0.98% active; AID 1347056; Q293 LMP1-TROYcd NF-kB luciferase reporter, 4 h;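 active = compounds whose plate-normalised and pattern-corrected inhibition of the luciferase reporter signal at the single screening dose is 50% or more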
KKLEB tox: counter-screen for CF NF-kB inhibitors: cytotoxicity; activity change (cytotoxicity), % at 5 µM; 360,000 tested, 0.36% active; AID 602141; KKLEB CF airway cells viability, ATPlite luminescence, overnight; stronger effect = lower value; cells stimulated with P. aeruginosa culture filtrate;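 active = corrected activity change at or below -50% at 5 µM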
TWEAK Fn14 block: inhibitors of TWEAK-Fn14 interaction signaling | TWEAK-stimulated Fn14 reporter cells, luciferase luminescence, 8 h | inhibition, % at 10 µM | 360,000 tested, 2% active; in the data active = inhibition above about 50%
CF NFkB block: inhibitors of cystic fibrosis induced NF-kB | KKLEB NF-kB-GFP reporter, PAF-induced, GFP fluorescence overnight | inhibition, % at 5 µM | 360,000 tested, 0.86% active | AID 588850;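 active = at least 50% inhibition at 5 µM, scaled per plate between neutral and stimulator controls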;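 note: PAF is a Pseudomonas aeruginosa culture filtrate used as stimulus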
Peg3 prom inh: reduces Peg3 promoter-driven luciferase expression in HeLa; HeLa PEG-Prom luciferase reporter, luminescence, overnight; 360,000 tested, 1.7% active; AID 588405; inhibition, % at 20 µM;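 active = inhibition of at least 50% at 20 µM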
HIF-2a inh: blocks HIF-2a reporter activity | 786-0 RCC cells HIF-2a reporter, luciferase luminescence, overnight | 360,000 tested, 0.72% active | inhibition, % at 18.8 µM;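 active = inhibition of the luminescence signal of 40% or more relative to plate controls, in a single-dose primary screen at 18.75 µM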
A number is an active result; 0 = inactive; - = no result shown. Shown are actives, neighbours in structure and some others; about 4% of the full set was active somewhere.

SMILES	TROY NFkB inh	KKLEB tox	TWEAK Fn14 block	CF NFkB block	Peg3 prom inh	HIF-2a inh
COc1ccc(C(=O)N=c2nc3ccccn3s2)cc1	78.5	0	97.0	0	0	46.2
CC(=O)OCC(=O)[C@@]1(O)CC[C@H]2[C@@H]3CCC4=CC(=O)C=C[C@]4(C)[C@H]3C(=O)C[C@@]21C	0	0	0	0	0	0
CCN(CC)C(=O)Oc1ccc2oc(=O)cc(-c3cc4cccc(OC)c4o3)c2c1	0	0	0	0	0	0
Cc1c(C(=O)N(Cc2ccccc2)C(C)C)oc2ccc(S(=O)(=O)N3CCOCC3)cc12	0	0	0	0	51.1	0
OCC[C@@H]1C[C@H](O)[C@@H](O)[C@@]2(OCCCc3cc(C(F)(F)F)ccc32)O1	0	0	0	0	0	0
Cc1ccccc1NC(=O)NC1(C(=O)NCc2ccco2)CCCCC1	0	0	0	0	0	0
Cc1ccccc1C(=O)Nc1cccc(NC(=O)c2ccc(-c3ccc(Br)cc3)o2)c1	0	-53.4	0	0	0	0
FC(F)(F)C(F)(F)c1nc2nc(Cl)c(Cl)nc2[nH]1	0	0	0	0	0	0
COc1cc(NC(=O)c2ccco2)c(C(=O)OCC(=O)c2c[nH]c3ccccc23)cc1OC	0	0	0	0	75	0
CC(C)(C)c1ccc(C(=O)Nc2cccc3c(=O)[nH][nH]c(=O)c23)cc1	52.8	0	80.0	0	0	0
COc1cccc(/C=C/C(=O)OCC(=O)c2c[nH]c3ccccc23)c1OC	0	0	55	0	0	0
Cc1nnc(N(CCC#N)CCC#N)s1	-	0	85	0	0	0
CC1(Cc2ccc(OC(F)(F)F)cc2)C(=O)Nc2ccc(S(=O)(=O)NC3CCCCC3)cc21 (centres undefined)	52.2	0	78.1	0	0	0
CCOc1ccc2[nH]c3c(N4CCN(c5ccccn5)CC4)ncnc3c2c1	0	0	0	0	0	0
CC(C)(C)OC(=O)NCCCCCNC(=O)c1[nH]cnc1C(=O)Nc1cc(Br)ccc1F	0	0	76.3	0	0	0
O=C(OCC(=O)c1ccc[nH]1)c1ccc(F)c(S(=O)(=O)N2CCOCC2)c1	0	0	0	0	0	0
CC(=O)Nc1ccc2[nH]c3ccccc3c2c1	0	0	0	0	0	0
CC1CN(S(=O)(=O)c2cc(C(=O)N(C)Cc3cccs3)ccc2Cl)CC(C)O1 (centres undefined)	0	0	0	0	0	0
CCOC(=O)c1sc2nc(N3CCOCC3)c3c(c2c1N)CC(C(C)C)OC3 (centres undefined)	0	0	0	0	0	0
COc1ccc(S(=O)(=O)Nc2ccc(O)c3ccccc23)cc1	0	0	0	90	0	0
CCc1ccc(-c2cc(C(=O)O)c3ccccc3n2)s1	0	0	0	0	0	0
O=C(NCC1COc2ccccc2O1)c1cc2ccccc2o1 (centres undefined)	-	0	81	0	0	0
COc1cccc(CNC(=O)C2CCN(c3nnc(N4CCCC4=O)s3)CC2)c1	0	0	0	0	0	0
COc1ccc(F)cc1S(=O)(=O)NCC1CCCO1 (centres undefined)	0	0	0	0	0	0
CC1=CC(=O)C=C(C)C1=NOS(=O)(=O)c1ccccc1	0	0	0	0	82	63
SMILES	TROY NFkB inh	KKLEB tox	TWEAK Fn14 block	CF NFkB block	Peg3 prom inh	HIF-2a inh
C#CCN1C(=O)C2(OCCO2)c2ccccc21	0	0	0	0	0	0
CC(C)(C)N1C(=O)c2ccc(C(=O)Nc3cc(C(=O)O)cc(C(=O)O)c3)cc2C1=O	0	0	99	0	0	0
Cc1nn(C(C)C(=O)c2cccc(Cl)c2)c(C)c1[N+](=O)[O-] (centres undefined)	0	0	0	0	0	0
O=C1CCCN1Cc1ncnn1-c1ccccc1	-	0	64.6	0	0	0
CCN(CC(=O)NCc1cccs1)C(=O)c1ccc(-c2ccccc2F)o1	0	0	0	0	0	0
Cc1cc(/C=C2\C(=N)N3C(SCc4ccccc4)=NSC3=NC2=O)c(C)n1Cc1ccccc1	0	-52.7	0	0	0	0
CC(=O)c1ccc(OCC(=O)N(C2CCCCC2)C2CCS(=O)(=O)C2)cc1 (centres undefined)	0	0	0	0	0	0
COc1ccc(S(=O)(=O)N(C(=O)c2ccncc2)c2ccc3oc4c(c3c2)CCCC4)cc1	0	0	51	0	0	0
COc1ccc(NC(=O)c2ccc(-c3ccc(-c4noc(C)n4)cc3C)cc2)cc1N1CCN(C)CC1	0	0	0	0	64	0
CCCNC(=O)c1ccccc1NC(=O)Cc1ccc(OC)c(S(=O)(=O)N2CCOCC2)c1	0	0	0	0	0	0
CC1(C(=O)NCc2ccccc2)CSCC(=O)N1C1CC1 (centres undefined)	-	-	-	-	-	0
O=S(=O)(NCc1cccs1)c1ccc(Br)cc1	0	0	0	0	0	0
OC1CCCCC1	0	0	0	0	0	0
COCCn1c(N)c(C#N)c2nc3ccccc3nc21	0	0	0	0	0	0
Cc1c(C(C)(C)C)sc(=NC(=O)c2ccccc2O)n1C	56	0	0	0	0	0
Cc1ccc(/C=C2/SC(=S)N(c3ccc(S(=O)(=O)Nc4nccs4)cc3)C2=O)cc1	61	0	64	0	0	0
COc1ccc(CCNC(=O)Nc2nc(CN)cs2)cc1OC	0	0	0	0	0	0
O=C(O)c1c2c(nc3ccccc13)/C(=C/c1ccc(O)cc1)CC2	51	0	77	0	0	0
C=CCNc1oc(-c2cccc(F)c2)nc1C#N	0	0	0	0	0	0
C[C@@]12C(=O)Nc3ccc(F)cc3C(=O)N1[C@H]1c3cc(Br)ccc3OC[C@@H]1[C@@H]2c1ccccc1	0	0	0	0	0	0
O=[N+]([O-])c1ccc(N/N=C/c2sc(N3CCOCC3)nc2-c2ccccc2)c(S(=O)(=O)Nc2ccccc2Cl)c1	0	0	69	0	68	0
CCn1c(/C=C/N(C(C)=O)c2ccccc2)[n+](CCCS(=O)(=O)[O-])c2cc(Cl)c(Cl)cc21	0	0	0	0	0	0
CNS(=O)(=O)c1cccc(C(=O)OCC(=O)c2c(N)n(Cc3ccccc3)c(=O)n(C)c2=O)c1	0	0	0	0	0	0
COc1ccc(C(=O)/C(C#N)=N/Nc2cccc([N+](=O)[O-])c2)cc1	59.3	0	60.0	54.1	0	0
CC1(c2nnnn2Cc2ccccc2)CCC(=O)N1CC1CCCCC1 (centres undefined)	0	-	0	-	-	0
CC1CCC(C(C)C)C(OC(=O)C[n+]2cc(-c3ccc(Cl)cc3)n3c2CCC3)C1 (centres undefined)	55	0	0	0	0	0
Cc1cccc(C)c1NC(=O)C(c1ccc(-c2ccccc2)cc1)n1c(=O)c(-c2cc3ccccc3[nH]2)nc2ccccc21 (centres undefined)	-	-	-	-	-	0
N#CCCN(C(=O)Nc1ccc(Cl)cc1)c1ccccc1	0	0	86	0	0	0
Cc1ccc(-c2nc(C)c(C(=O)O)s2)cc1	0	0	63	0	0	0
CC(C)CCC(O)(c1ccccc1)C(CN1CCOCC1)c1ccccc1 (centres undefined)	0	0	0	0	0	0
